Source: PubChem
TDP1 inh: blocks human tyrosyl-DNA phosphodiesterase 1. Q9NUW8. recombinant TDP1, AlphaScreen DNA substrate cleavage. Potency, µM (top dose mostly 130 µM), inactives show at the top dose activity change, negative = inhibition, most hits filed as inhibitors. 0.28% of 350,000 active; note: potency is the fitted concentration of half-maximal effect; % is set by controls: 0 for no effect and ±100 for the full control effect; nearly all actives have a fitted effect of over 40% in size
Target sequence (Q9NUW8 whole entry, looked up): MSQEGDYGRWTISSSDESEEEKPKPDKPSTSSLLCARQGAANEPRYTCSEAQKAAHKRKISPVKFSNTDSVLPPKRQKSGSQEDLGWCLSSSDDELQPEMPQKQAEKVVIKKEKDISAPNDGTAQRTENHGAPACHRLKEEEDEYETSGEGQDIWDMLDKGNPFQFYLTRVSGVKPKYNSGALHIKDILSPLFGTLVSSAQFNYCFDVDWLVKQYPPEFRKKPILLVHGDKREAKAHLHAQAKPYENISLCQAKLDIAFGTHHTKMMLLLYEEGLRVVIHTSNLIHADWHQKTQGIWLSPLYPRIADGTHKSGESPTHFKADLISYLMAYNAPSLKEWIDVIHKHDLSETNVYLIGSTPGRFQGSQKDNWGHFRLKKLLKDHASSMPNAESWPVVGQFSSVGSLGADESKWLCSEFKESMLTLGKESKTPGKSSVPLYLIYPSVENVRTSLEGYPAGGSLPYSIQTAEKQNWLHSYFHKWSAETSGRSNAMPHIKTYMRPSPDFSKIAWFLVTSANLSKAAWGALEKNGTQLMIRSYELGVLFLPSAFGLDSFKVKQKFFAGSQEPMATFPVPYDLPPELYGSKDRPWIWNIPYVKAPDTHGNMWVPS
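Here, a 5' biotin and 3' phosphotyrosine-FITC DNA oligonucleotide reports Tdp1 activity: intact substrate bridges AlphaScreen beads, while cleavage leaves a 3' phosphate and drops signal. All incubations at room temperature.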
TDP1 cell noCPT: qHTS for Inhibitors of human tyrosyl-DNA phosphodiesterase 1 (TDP1): qHTS in cells in absence of CPT | DT40 Tdp1-/- hTDP1 cells, no CPT, ATP luminescence, 48 h | Potency, µM (highest dose often 46.2 µM), inactives show top-dose activity change, negative = growth inhibition, actives largely listed as inhibitors | 15% of 420,000 active | AID 686978, 2013; note: potency is the fitted concentration of half-maximal effect; % is set by controls: 0 for no effect and ±100 for the full control effect; nearly all actives have a fitted effect of over 55% in size
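Chicken DT40 Tdp1-/- cells stably complemented with human TDP1 were seeded at 400 cells/well with DMSO in place of 20 nM camptothecin. After compound pinning, cells grew at least 48 hr at 37 °C; viability read by CellTiter-Glo luminescence.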
IL-1B inflam inh: inflammasome signaling inhibition, IL-1 beta readout | 4.7% of 360,000 active | THP-1 LPS/ATP IL-1B secretion, AlphaLISA, 16 h; active compounds read low | activity change, % at 57.5 µM; in the data active = activity change below about -50%; inconclusive = mostly about -30% to -49%; note: % is set by controls: 0 for no effect and ±100 for the full control effect
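Secreted IL-1B measured by AlphaLISA bead assay after 16 h compound exposure of THP-1 cells; compounds (final up to 57.5 uM) added 1 h before LPS (250 ng/mL) and ATP (1.25 mM) stimulation; lower signal means less secretion.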
DT40 TDP1 CPT: growth inhibition of DT40 Tdp1-/-;hTDP1 cells with camptothecin (screen for TDP1 inhibitors); AID 686979; Potency, µM (highest dose often 46.2 µM), for inactives: at the top dose activity change, negative = growth inhibition, most hits filed as inhibitors; chicken DT40 Tdp1-/-;hTDP1 cells + 20 nM CPT, ATP luminescence, 48 h; 12% of 420,000 active; note: potency is the fitted concentration of half-maximal effect; % is set by controls: 0 for no effect and ±100 for the full control effect; nearly all actives have a fitted effect of over 55% in size
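Chicken DT40 Tdp1-/- cells stably complemented with human TDP1 were seeded at 400 cells/well in medium containing 20 nM camptothecin, exposed to pin-transferred compounds, and grown at 37 °C for at least 48 hr. Viability was read as ATP luminescence.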
HepG2 tox: HepG2 cytotoxicity, counter-screen for TGF-b inhibitors; HepG2 CAGA-GFP viability, ATP luminescence, 18 h; Potency, µM (top dose mostly 46.1 µM), without a hit: at the highest dose activity change, negative = cytotoxicity, hits mostly cytotoxic; 0.76% of 410,000 active; note: potency is the fitted concentration of half-maximal effect
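HepG2 CAGA-GFP cells (1000/well, DMEM with 1% FBS) received compound, then TGF-beta at 500 pg/mL final, and were incubated 18 hours at 37 degrees C. Viability was read by CellTiter-Glo luminescence. Media-only wells were set as complete cell-killing and DMSO as no toxicity.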
TGFb SMAD3 inh: TGF-b pathway inhibition; HepG2 CAGA-GFP TGF-b/SMAD3 reporter, GFP fluorescence, 18 h; TGF-beta stimulated, 500 pg/mL final; Potency, µM (series often up to 46.1 µM), for the others: at the top dose activity, negative = inhibition, most hits filed as inhibitors; 1.2% of 410,000 active; AID 588855; note: potency is the fitted concentration of half-maximal effect; % is set by controls: 0 for no effect and ±100 for the full control effect; nearly all actives have a fitted effect of over 65% in size
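GFP signal (ex488/em500-530) from TGF-beta-stimulated HEPG2 CAGA-GFP cells, 500 pg/mL final, 18 h at 37 degrees C in DMEM plus 1% FBS, normalized to unstimulated and DMSO-stimulated controls.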
Starred values were filed as active, the others as inactive; ? = inconclusive; · = not tested or not shown; [ ] = another dose, or the depositor's remark. A selection: hits, their analogues and other compounds. The true share with any hit is near 19%. Unless noted, calls come from the whole dose curve; as a rule, active = well fitted curve in the direction sought with a large enough effect; inconclusive = small, poorly fitted or top-dose-only effect, or another doubt; inactive = no such curve, though single readings can be large; an effect the other way counts as inactive or inconclusive.

SMILES	TDP1 inh	TDP1 cell noCPT	IL-1B inflam inh	DT40 TDP1 CPT	HepG2 tox	TGFb SMAD3 inh
Cc1sc2nc(CSCC(=O)N(C)CC(=O)Nc3ccc(F)cc3)[nH]c(=O)c2c1C	2%	?	-26	-29%	2%	13%
S=C(Nc1ccc(Oc2ccccc2)cc1)NC1CCCCCC1	1%	23µM*	-76*	21µM*	3%	?
CCc1cccc(NC(=O)C(NS(=O)(=O)c2ccc3nc(C)sc3c2)C(C)C)c1 (centres undefined)	6%	-19%	·	-8%	2%	-15%
CC(=O)N1CCC(N(CCCOC(C)C)C(=O)Nc2ccc(Cl)cc2)CC1	·	-17%	-3	-15%	10%	21%
O=C(C1CCN(S(=O)(=O)c2ccccc2F)CC1)N1CCCC1	2%[0.505 µM]	-18%	-8	-2%	-4%	15%
CSc1nnc(-c2cc3c(-c4ccccc4)nn(C)c3s2)n1C	-2%	23µM*	?	?	-29%	?
Cc1ccc(C)c(NS(=O)(=O)c2ccccc2C)c1	0%	-5%	12	5%	3%	-3%
CCCCOc1ccc(C(=O)Nc2ccc(N3CCN(C(=O)C(C)C)CC3)cc2)cc1	4%	7.3µM*	-8	8.2µM*	-8%	-5%
CSc1nc2sc3c(c2c(=O)n1Cc1ccccc1)CCC(C(C)(C)C)C3 (centres undefined)	-3%[12.3 µM]	?	·	-15%	-17%	0%
CCOC(=O)N1CCN(C2=C(NS(=O)(=O)c3ccc(C)cc3)C(=O)c3ccccc3C2=O)CC1	13%	?	11	8.2µM*	-98%	22µM*
CCOC(=O)c1ccc(NC(=O)C(C)N2C(=O)c3ccccc3C2=O)cc1 (centres undefined)	2%	-6%	27	0%	1%	0%
Cc1cccc(C)c1NC(=O)/C(C#N)=C/c1cccs1	0%	?	-10	12µM*	-41%	12%
CCC1=Nc2cc(C(=O)NCCCOC(C)C)ccc2Sc2ccccc21	7%	?	12	?	1%	-2%
Cc1nn(CC(=O)NCCc2ccccc2Cl)c(=O)c2nn(-c3ccccc3)c(C)c12	3%	-22%	·	-22%	-35%	·
CCOc1ccccc1NC(=O)Cn1nc2c3cc(F)ccc3n(Cc3cccc(C)c3)cc-2c1=O	3%	?	·	3%	16%	14%
O=C(CN1C(=O)C2(SCC(=O)N2c2cccc(F)c2)c2ccccc21)NCc1ccccc1Cl (centres undefined)	2%	21µM*	·	?	-37%	-26%
O=C(Nc1nnc(-c2ccc(F)cc2)o1)c1ccc(S(=O)(=O)N2CCOCC2)cc1	1%	2.9µM*	64	3.3µM*	-38%	-3%
COc1ccc(C(=O)N/C(=C\c2cccc3ccccc23)C(=O)N2CCN(C)CC2)cc1	2%	18µM*	?	?	-33%	-17%
CCOCCCNS(=O)(=O)c1ccc(NC(=O)C2CC(=O)N(c3ccc(C)cc3)C2)cc1 (centres undefined)	5%	?	-2	-10%	5%	-4%
CCCCn1cnc2c(sc3nc4c(cc32)CSC(C)(C)C4)c1=O	5%	?	-7	?	-1%	-3%
O=C(/C=C/c1ccc(F)cc1)c1cc(Br)ccc1O	·	-22%	-57*	-4%	-32%	-20%
Cc1ccc(C(C(=O)NCc2ccc(F)cc2)N(Cc2ccco2)C(=O)c2snc(C(N)=O)c2N)o1 (centres undefined)	6%	15µM*	-71*	15µM*	-6%	-6%
Cc1cc(=O)[nH]c(N2CCCCC2)n1	·	-2%	0	10%	5%	-19%
Cc1ccc2c(NC(=O)c3ccco3)cccc2n1	2%	21%	8	2%	7%	2%
CCOc1cc(/C=N/NC(=S)Nc2ccccc2C(F)(F)F)ccc1OCC(=O)N1CCOCC1	-11%	8.2µM*	-17	5.8µM*	-4%	-5%
SMILES	TDP1 inh	TDP1 cell noCPT	IL-1B inflam inh	DT40 TDP1 CPT	HepG2 tox	TGFb SMAD3 inh
Cc1ccc(C(=O)OCC(=O)c2ccc(CC(=O)N3CCOCC3)s2)c(C)c1	50µM*	-4%	8	-16%	11%	-4%
CCOc1ccc(CCNC(=O)c2cn(-c3ccc(OC)cc3)c(=O)c3ccccc23)cc1OCC	8%	?	·	?	-10%	-24%
NC(=O)c1nsc(C(=O)N(Cc2cccnc2)C(C(=O)NCc2ccccc2)c2ccc(O)cc2)c1N (centres undefined)	10%	-14%	-13	-9%	6%	7%
COc1ccc(NC(=O)COC(=O)c2ncc(Cl)c(Cl)c2Cl)c(OC)c1	-3%	1%	-26	-10%	7%	4%
CCOC(=O)c1ccccc1NC(=O)c1cn(-c2ccc(C)c(C)c2)c(=O)c2ccccc12	2%	?	?	21µM*	1%	-16%
CC1(C)CC(=O)C=C(c2ccc(I)cc2)C1	-6%	?	-74*	-9%	-30%	-17%
CCC(Cc1ccccc1)NC(=O)c1csc2c1CCCCC2 (centres undefined)	-3%	?	·	13µM*	-14%	-25%
Cc1nc(C)c(C(=O)NCCC(c2ccccc2)c2ccccc2)o1	1%	12µM*	30	?	-27%	-22%
CCc1ccc(NC(=O)CSc2nc3ncccc3[nH]2)cc1	2%	13µM*	·	?	-28%	-26%
COc1cccc(C(c2sc3nc(-c4ccco4)nn3c2O)N2CCC(O)CC2)c1 (centres undefined)	0%	-19%	·	25%	-5%	-20%
Cn1c(=O)c2c(nc(SCC(=O)N3CCc4ccccc4C3)n2C)n(C)c1=O	2%	-7%	-1	-1%	2%	-3%
Cc1cc2c(n1-c1ccc(C(=O)NCCc3ccc(Cl)cc3)cc1)CCCC2	9%	26µM*	·	?	-15%	-13%
